The source made the active and inactive calls. A call without a number means that no potency is given here. Calls come from the whole dose curve; as a rule, active = well fitted curve in the direction sought with a large enough effect in the repeat runs; inconclusive = weak or mixed curves; inactive = flat fitted curve, though single readings scatter.
assay: qHTS assay to test for compound auto fluorescence at 535 nm (green) in HepG2 cells (AID 720675); conditions: green autofluorescence 485/535 nm, 1 h; series mostly up to 91.3 µM
Text: National Center for Advancing Translational Sciences [NCATS]
NIH Chemical Genomics Center [NCGC]
U.S. Environmental Protection Agency [EPA]
National Institutes of Environmental Health Sciences [NIEHS]
National Toxicology Program [NTP]
U.S. Food and Drug Administration [FDA]
Compound auto fluorescence often interferes with screening of the compound library against various biological targets and signaling pathways. Some of these compounds may have fluorophoric properties. Such properties may interfere with the assay outputs resulting in false positives and/or negatives. To decrease such complications and ensure the compound activities are relevant in terms of biological response, the Tox21 10K compound library was screened for auto fluorescence.
From the fluorophores used as reporter signals in our screening assays, the auto fluorescence equivalencies of compounds against three fluorophores have been evaluated: Triamterene, Fluorescein and Rose Bengal sodium for blue, green and red fluorescence, respectively. The fluorescence intensities were measured using Excitation/Emission wavelengths at 405/460nm, 485/535nm and 540/590nm for blue, green and red labels, respectively. This assay includes the green fluorescence data.
Tox21 Assay Protocol Summary:
2,000 HepG2 cells in 5 uL of culture medium (MEM containing 10% FBS) per well were dispensed into black wall/clear bottom 1536-well plates using a Multidrop Combi Dispenser (ThermoFisher Scientific, Waltham, MA). The assay plates were incubated overnight at 37 C to allow cell attachment to the well bottom, followed by the transfer of 23 nL compound or DMSO vehicle by a pintool work station (Kalypsys , San Diego, CA). After the assay plates were incubated for 1 hr at 37 C and 5% CO2, fluorescence intensities in the assay plates were measured by an Envision (PerkinElmer, Shelton, CT) plate reader using three labels for measuring blue, green and red fluorescence at […] 460, 535 and 590 nm respectively.

| SMILES | fluorescence, % of fluorescein control | Potency |
| --- | --- | --- |
| Clc1ccc(Cn2c(CN3CCCC3)nc3ccccc32)cc1 | 0.097% [at 18.6 µM] (inactive) |  |
| CN(C)CCN(Cc1ccc(Cl)cc1)c1ccccn1 | 0.0171% [at 18.6 µM] (inactive) |  |
| COS(=O)(=O)C(F)(F)F |  | inactive |
| CCOC(=O)Cc1cccc2ccccc12 |  | inactive |
| C=C(C)C(=O)OCCO |  | inactive |
| CCCCCCCCCCCC(=O)OC[C@@H](O)[C@H]1OC[C@H](OCCO)[C@H]1OCCO |  | inactive |
| CNCCCCOc1ccccc1Cc1ccccc1 |  | inactive |
| O=[N+]([O-])c1cccc(S(=O)(=O)O)c1 |  | inactive |
| O=C(c1ccc(F)cc1)C1CCN(CCn2c(=S)[nH]c3ccccc3c2=O)CC1 |  | inactive |
| CCN(CC)CCOC(=O)C(c1ccccc1)C1CCCCC1 (stereo not given) |  | inactive |
| O=C(O)c1ccco1 |  | inactive |
| COc1cc(C(=O)OCCCN2CCCN(CCCOC(=O)c3cc(OC)c(OC)c(OC)c3)CC2)cc(OC)c1OC |  | inactive |
| O=C(Cl)c1cc(C(=O)Cl)cc(C(=O)Cl)c1 |  | inactive |
| Clc1ccc2c(c1)CCc1cccnc1C2=C1CCNCC1 |  | inactive |
| Nc1ccc(S(=O)(=O)Nc2ccccc2)cc1 |  | inactive |
| CC(C)C[C@H]1C(=O)N2CCC[C@H]2[C@]2(O)O[C@](NC(=O)[C@@H]3C=C4c5cccc6[nH]c(Br)c(c56)C[C@H]4N(C)C3)(C(C)C)C(=O)N12 |  | inactive |
| CC(C)(C)Cl |  | inactive |
| NCCCN1CCOCC1 |  | inactive |
| CCN(CC)CCNc1ccc(CNC=O)c2sc3ccc(OC)cc3c(=O)c12 |  | inactive |
| CCN(CC)CCOC(=O)C(Cc1cccc2ccccc12)CC1CCCO1 (stereo not given) | 0.0388% [at 18.6 µM] (inactive) |  |

| SMILES | fluorescence, % of fluorescein control | Potency |
| --- | --- | --- |
| COc1ccnc(CS(=O)c2nc3ccc(OC(F)F)cc3[nH]2)c1OC (stereo not given) |  | inactive |
| CCCCO |  | inactive |
| Cc1oc(-c2ccccc2)nc1CCOc1cccc2c1ccn2CCC(=O)O |  | inactive |
| CCCCc1nc2cccnc2n1Cc1ccc(-c2ccccc2-c2nnn[nH]2)cc1 |  | inactive |
| CCCCc1ncc(/C=C(\Cc2cccs2)C(=O)O)n1Cc1ccc(C(=O)O)cc1 |  | inactive |
| ClCCOCCOCCCl |  | inactive |
| Cc1cc(N)c2cc(NC(=O)Nc3ccc4nc(C)cc(N)c4c3)ccc2n1 |  | inactive |
| COc1ccc(C(=O)c2ccc(OC)cc2O)c(O)c1 |  | inactive |
| CN1CCN(C(c2ccccc2)c2ccccc2)CC1 | -0.189% [at 18.6 µM] (inactive) |  |
| C=CC(=O)OCCOCCOCCOCCOC(=O)C=C |  | inactive |
| COc1cc2nc(N3CCN(C(=O)C4COc5ccccc5O4)CC3)nc(N)c2cc1OC (stereo not given) |  | inactive |
| Nc1cccc([N+](=O)[O-])c1 |  | inactive |
| CCOCC(O)COc1ccc(NC(=O)CC[S+](C)C)cc1 (stereo not given) |  | inactive |
| CN1CCC(=C2c3ccccc3Sc3ccccc32)CC1 |  | inactive |
| CCCOC(C(=O)OC1CCN(C)CC1)(c1ccccc1)c1ccccc1 |  | inactive |
| CCCCC/C=C\C/C=C\CCCCCCCC(=O)NC(C)c1ccccc1 (stereo not given) |  | inactive |
| CC(C)(CO)[N+](=O)[O-] |  | inactive |
| C[C@H](CCC(=O)O)[C@H]1CC[C@H]2[C@@H]3CC[C@@H]4C[C@H](O)CC[C@]4(C)[C@H]3C[C@H](O)[C@]12C |  | inactive |
| C/C=C/C=C/CO |  | inactive |
| O=C(Nc1ccccc1)c1ccccc1O |  | inactive |

From PubChem BioAssay (Tox21)
